The values below come from PubChem BioAssay (Tox21).

For experiment [1], the target named is Peroxisome proliferator-activated receptor delta (Homo sapiens) (UniProt Q03181). In words: qHTS assay to identify small molecule agonists of the peroxisome proliferator-activated receptor delta (PPARd) signaling pathway (AID 743212; calls by dose curve; note: potency is the fitted concentration of half-maximal effect; for activation: % is set by controls: 0 for no effect and ±100 for the full control effect). The gist of the method: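 Tox21 library screened in GeneBLAzer PPARd UAS-bla HEK293H cells. After compound treatment at 37 C, a FRET-based beta-lactamase substrate was applied for 2 h and fluorescence recorded.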
Chain of Peroxisome proliferator-activated receptor delta (Homo sapiens) (Q03181 whole entry, looked up): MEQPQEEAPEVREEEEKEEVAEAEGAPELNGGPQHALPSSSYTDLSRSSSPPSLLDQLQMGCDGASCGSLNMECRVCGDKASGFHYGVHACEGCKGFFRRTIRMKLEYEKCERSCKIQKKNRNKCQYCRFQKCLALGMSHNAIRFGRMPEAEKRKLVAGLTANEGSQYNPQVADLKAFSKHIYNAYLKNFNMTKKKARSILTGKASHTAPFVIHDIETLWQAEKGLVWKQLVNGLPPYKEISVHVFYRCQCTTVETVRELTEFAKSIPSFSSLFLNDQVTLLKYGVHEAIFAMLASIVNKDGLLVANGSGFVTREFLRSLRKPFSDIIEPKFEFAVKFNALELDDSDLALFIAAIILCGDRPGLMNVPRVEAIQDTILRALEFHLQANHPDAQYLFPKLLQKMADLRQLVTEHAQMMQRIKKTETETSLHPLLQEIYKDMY

Experiment [2] can be described thus: qHTS assay to identify small molecule antagonists of the peroxisome proliferator-activated receptor delta (PPARd) signaling pathway - cell viability counter screen (AID 743213). For viability change, negative = cytotoxic: % is set by controls: 0 for no effect and ±100 for the full control effect. Note: nearly all actives have a fitted effect of over 50% in size. Note: potency is the fitted concentration of half-maximal effect. The method, boiled down: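 CellTiter-Glo was added to PPARd-bla HEK293H wells following 17 h compound treatment in the presence of 300 nM L165041. Luminescence was recorded after 30 min at room temperature.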

Experiment [3] is described as follows: qHTS assay to identify small molecule agonists of the farnesoid-X-receptor (FXR) signaling pathway - cell viability counter screen (AID 743218). Note: nearly all actives have a fitted effect of over 45% in size. Note: potency is the fitted concentration of half-maximal effect. The gist of the method:
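Quantitative HTS counter screen measuring ATP-based viability via CellTiter-Glo luminescence in HEK 293T cells carrying a UAS-driven beta-lactamase reporter, after 16 h compound exposure at 37 C.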

Experiment [4] is described as follows: qHTS assay to identify small molecule antagonists of the farnesoid-X-receptor (FXR) signaling pathway - cell viability counter screen (AID 743221; active = well fitted cell-killing curve with a large enough effect in the repeat runs, not every such curve was filed as active; note: nearly all actives have a fitted effect of over 50% in size; note: potency is the fitted concentration of half-maximal effect). The gist of the method: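 After a 5 h settling period, FXR-bla HEK 293T cells receive compound and chenodeoxycholic acid (50 uM final) and incubate 16 h at 37 C; CellTiter-Glo luminescence, read after 30 min at room temperature, reports cell viability.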
Background: qHTS replaces the single test concentration by a dilution series.

Experiment [5] can be described thus: qHTS assay to identify small molecule agonists of the vitamin D receptor (VDR) signaling pathway - cell viability counter screen (AID 743224). Note: nearly all actives have a fitted effect of over 50% in size. Note: potency is the fitted concentration of half-maximal effect. The method, boiled down:
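CellTiter-Glo viability readout on VDR-bla cells, measured after 16 h of compound treatment at 37C in the same wells.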

A short description of experiment [6]: qHTS assay to identify small molecule antagonists of the vitamin D receptor (VDR) signaling pathway - cell viability counter screen (AID 743225). Note: nearly all actives have a fitted effect of over 50% in size. Note: potency is the fitted concentration of half-maximal effect. The gist of the method:
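Parallel cytotoxicity test: VDR-UAS-bla HEK 293T, 3 nM (final) 1-alpha,25-dihydroxyvitamin D3 with test compound, 16 h, 37C. Endpoint is CellTiter-Glo luminescence in the same wells.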

Experiment [7] is described as follows: qHTS assay to identify small molecule agonists of the NFkB signaling pathway - cell viability counter screen (AID 1159515; calls by dose curve; note: nearly all actives have a fitted effect of over 55% in size; note: potency is the fitted concentration of half-maximal effect). The method, boiled down: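 Tox21 library compounds were tested for cytotoxicity against NFkB-bla ME-180 cells during a 5 hr exposure at 37 C. CellTiter-Glo luminescence served as the viability read-out.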
The nature of experiment [8]: qHTS assay to identify small molecule antagonists of the retinoid-related orphan receptor gamma (ROR-gamma) signaling pathway - cell viability counter screen (AID 1159520). Note: nearly all actives have a fitted effect of over 50% in size. Note: potency is the fitted concentration of half-maximal effect. The method, boiled down: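 Tet-on ROR gamma CHO cells were given compounds for 2 hr, then doxycycline hyclate at 1 uM final, and incubated 16 hr at 37 C. Viability was measured as ATP content by CellTiter-Glo luminescence.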

The target in experiment [9] is Nuclear receptor ROR-gamma (Homo sapiens) (UniProt P51449). In words: qHTS assay to identify small molecule antagonists of the retinoid-related orphan receptor gamma (ROR-gamma) signaling pathway (AID 1159521; note: nearly all actives have a fitted effect of over 50% in size; note: potency is the fitted concentration of half-maximal effect). The gist of the method: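 Decreased RORE-driven luciferase luminescence indicates antagonism. Tet-on RORγ CHO cells received compound, then 1 uM final doxycycline 2 h later; signal read after 16 h incubation.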

Experiment [10] is described as follows: qHTS assay to identify small molecule agonists of the AP-1 signaling pathway - cell viability counter screen (AID 1159525; calls by dose curve; note: nearly all actives have a fitted effect of over 55% in size; note: potency is the fitted concentration of half-maximal effect). The method, boiled down:
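Same-well cytotoxicity counter screen of the Tox21 10K library in ME-180 cells. The readout is ATP-dependent luminescence after 5 h compound treatment. Data are normalised to DMSO and tetra n-octyl ammonium bromide controls.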

In experiment [11] the target is Retinoic acid receptor RXR-alpha (Homo sapiens) (UniProt P19793). In words: qHTS assay to identify small molecule agonists of the RXR signaling pathway (AID 1159527; calls by dose curve; note: % is set by controls: 0 for no effect and ±100 for the full control effect; nearly all actives have a fitted effect of over 35% in size). The gist of the method:
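16 hr incubation of compound-treated RXR-alpha-UAS-bla HEK 293T cells (2% charcoal-stripped FBS, 37 C) preceded a 2 hr room-temperature LiveBLAzer FRET substrate step and blue/green fluorescence measurement.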

Experiment [12] can be described thus: qHTS assay to identify small molecule agonists of the RXR signaling pathway - cell viability counter screen (AID 1159529). Note: nearly all actives have a fitted effect of over 50% in size. Note: potency is the fitted concentration of half-maximal effect. The gist of the method: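 In this parallel viability measure, GeneBLAzer RXR-alpha HEK 293T cells (2% charcoal-stripped FBS) were given a 5 hr preincubation, treated with compounds 16 hr at 37 C, and read by CellTiter-Glo luminescence.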

Experiment [13] concerns the target Vitamin D3 receptor (Homo sapiens) (UniProt P11473). Nature of the experiment: qHTS assay to identify small molecule agonists of the vitamin D receptor (VDR) signaling pathway (AID 743222; calls by dose curve; note: potency is the fitted concentration of half-maximal effect). The method, boiled down:
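Tox21 cell reporter format: VDR-bla line, 16 h compound exposure in 5% CO2 at 37C, then fluorescence intensity after 2 h with LiveBLAzer B/G FRET substrate.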

Experiment [14] shares this target. Nature of the experiment: qHTS assay to identify small molecule antagonists of the vitamin D receptor (VDR) signaling pathway (AID 743223; active = well fitted inhibition curve with a large enough effect in the signal ratio in the repeat runs, not every such curve was filed as active; the % refers to the signal ratio; note: % is set by controls: 0 for no effect and ±100 for the full control effect). The gist of the method: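 Reporter line VDR-bla; stimulus 1alpha,25-(OH)2 vitamin D3, 3 nM final; compound co-addition, 16 h 37C/5% CO2; LiveBLAzer B/G substrate 2 h RT; fluorescence intensity.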
Experiment [15] is described as follows: qHTS assay to identify small molecule agonists of the endoplasmic reticulum stress response signaling pathway - cell viability counter screen (AID 1159517; calls by dose curve; note: nearly all actives have a fitted effect of over 50% in size; note: potency is the fitted concentration of half-maximal effect). The gist of the method:
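In parallel with the ESRE reporter read, cytotoxicity was scored by CellTiter-Glo luminescence (30 min, room temperature) on HeLa ESRE-bla cells dosed for 5 hr.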

The nature of experiment [16]: qHTS assay to identify small molecule agonists of the AP-1 signaling pathway (AID 1159526; calls by dose curve; note: potency is the fitted concentration of half-maximal effect).
Experiment [17] deals with Bile acid receptor (Homo sapiens) (UniProt Q96RI1). Nature of the experiment: qHTS assay to identify small molecule agonists of the farnesoid-X-receptor (FXR) signaling pathway (AID 743220; active = well fitted activation curve with a large enough effect in the signal ratio in the repeat runs, not every such curve was filed as active; the % refers to the signal ratio; note: % is set by controls: 0 for no effect and ±100 for the full control effect). The gist of the method: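 FXR-UAS-bla HEK 293T cells carrying a UAS-driven beta-lactamase reporter were plated for 5 h at 37C/5% CO2, then exposed to DMSO-dissolved Tox21 10K compounds for 16 h at 37C. A LiveBLAzer B/G FRET substrate was loaded for 2 h at room temperature before fluorescence reading.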
Chain of Bile acid receptor (Homo sapiens) (Q96RI1 whole entry, looked up): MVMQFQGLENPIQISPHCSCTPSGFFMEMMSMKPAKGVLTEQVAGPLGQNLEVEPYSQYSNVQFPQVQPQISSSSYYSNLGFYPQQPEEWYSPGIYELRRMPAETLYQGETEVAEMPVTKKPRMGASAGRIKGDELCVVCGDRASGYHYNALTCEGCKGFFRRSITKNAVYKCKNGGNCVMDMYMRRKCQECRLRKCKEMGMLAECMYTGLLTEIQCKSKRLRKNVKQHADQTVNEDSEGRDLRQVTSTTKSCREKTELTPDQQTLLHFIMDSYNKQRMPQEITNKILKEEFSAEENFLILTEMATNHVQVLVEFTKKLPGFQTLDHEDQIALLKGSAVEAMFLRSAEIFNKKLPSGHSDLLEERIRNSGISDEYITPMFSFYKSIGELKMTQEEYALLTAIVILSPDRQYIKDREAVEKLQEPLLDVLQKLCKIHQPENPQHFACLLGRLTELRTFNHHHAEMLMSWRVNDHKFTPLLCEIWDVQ

For experiment [18], the target named is Peroxisome proliferator-activated receptor delta (Homo sapiens) (UniProt Q03181). Nature of the experiment: qHTS assay to identify small molecule antagonists of the peroxisome proliferator-activated receptor delta (PPARd) signaling pathway (AID 743215; active = well fitted inhibition curve with a large enough effect in the signal ratio in the repeat runs, not every such curve was filed as active; the % refers to the signal ratio;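 note: cells stimulated with agonist L165041 at 300 nM final during compound exposure; potency is the fitted concentration of half-maximal effect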). The method, boiled down: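 Here, a reporter line (HEK293H, beta-lactamase under a UAS) measures PPARd signaling. Compounds are tested against agonist L165041 at 300 nM final concentration over 17 h at 37 C, with fluorescence read after substrate.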

Results filed as inconclusive are left out. Activity calls are given as the source filed them. Unless noted, calls come from the whole dose curve; as a rule, active = well fitted curve in the direction sought with a large enough effect in the repeat runs; inconclusive = weak or mixed curves; inactive = no such curve, though single readings can be large; an effect the other way counts as inactive or inconclusive.

Chain of Vitamin D3 receptor (Homo sapiens) (P11473 whole entry, looked up): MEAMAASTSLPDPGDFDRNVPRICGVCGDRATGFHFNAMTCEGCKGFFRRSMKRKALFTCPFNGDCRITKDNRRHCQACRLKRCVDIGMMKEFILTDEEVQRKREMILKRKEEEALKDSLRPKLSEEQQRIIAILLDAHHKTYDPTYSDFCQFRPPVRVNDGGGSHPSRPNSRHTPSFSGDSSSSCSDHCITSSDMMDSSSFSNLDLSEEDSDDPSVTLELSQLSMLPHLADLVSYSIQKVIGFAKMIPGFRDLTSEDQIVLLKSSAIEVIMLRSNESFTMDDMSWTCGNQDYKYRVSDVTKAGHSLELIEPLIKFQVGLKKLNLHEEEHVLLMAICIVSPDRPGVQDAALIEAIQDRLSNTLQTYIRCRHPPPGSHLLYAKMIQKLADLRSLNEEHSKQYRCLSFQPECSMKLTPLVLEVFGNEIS
Chain of Retinoic acid receptor RXR-alpha (Homo sapiens) (P19793 whole entry, looked up): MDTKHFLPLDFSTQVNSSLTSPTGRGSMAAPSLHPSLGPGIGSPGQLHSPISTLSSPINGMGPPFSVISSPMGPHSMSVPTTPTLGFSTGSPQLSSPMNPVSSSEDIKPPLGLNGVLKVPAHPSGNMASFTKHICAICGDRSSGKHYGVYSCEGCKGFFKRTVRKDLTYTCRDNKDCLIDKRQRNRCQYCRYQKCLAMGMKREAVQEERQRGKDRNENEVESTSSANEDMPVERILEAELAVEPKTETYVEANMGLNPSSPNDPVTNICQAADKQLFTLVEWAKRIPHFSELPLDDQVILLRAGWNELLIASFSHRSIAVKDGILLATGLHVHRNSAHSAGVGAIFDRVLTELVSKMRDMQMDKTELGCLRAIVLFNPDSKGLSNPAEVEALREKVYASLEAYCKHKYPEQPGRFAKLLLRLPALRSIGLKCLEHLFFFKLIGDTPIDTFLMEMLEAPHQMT

`C=C(C)C(=O)OCC[N+](C)(C)C`: the Potency result in experiment [1], in experiment [2], in [3], in [4], in [5] and in experiment [6] was “inactive” each time. Further, the Potency entry in [7], in experiment [8], in experiment [9], in [10], in [11] and in [12] was “inactive” each time.
`O=C1CCCc2c1cc1ccc3cccc4ccc2c1c34`: the Potency in [1] was 49.6 µM (active); in experiment [13] it was 19.7 µM (active); in experiment [16], 22.2 µM (active). In addition, the Potency result in experiment [2], in experiment [4], in experiment [14], in experiment [5], in experiment [6] and in experiment [7] was “inactive” in each case. Further, the Potency entry in [15], in experiment [10] and in experiment [12] was “inactive” each time.
On to `Cc1cc2c(cc1C(F)(F)F)N(C(=O)Nc1ccc(Oc3cccnc3C)nc1)CC2`, for which the Potency result in experiment [1], in [17], in [4], in experiment [13], in experiment [7] and in experiment [15] was “inactive” each time. The Potency in experiment [2] was 19.8 µM (active); in [3], 35.2 µM (active); in experiment [5] it was 31.4 µM (active).
Regarding `c1cc(C(c2ccc(OCC3CO3)cc2)c2ccc(OCC3CO3)cc2)ccc1OCC1CO1` (stereo unspecified), the Potency entry in experiment [2], in experiment [4], in [7], in experiment [15] and in experiment [10] was “inactive” in each case.
As for `CCCCCCCCCOC(=O)c1ccc(O)cc1`, the Potency was 24.2 µM (active) in experiment [2]; 48.3 µM (active) in experiment [3]; 43 µM (active) in experiment [4]; 17.1 µM (active) in [5]; 24.2 µM (active) in experiment [6]; 54.2 µM (active) in experiment [7]. Moreover, the Potency in [15] is 54.2 µM (active); in [10], 38.3 µM (active); in experiment [12], 24.2 µM (active).
Turning to `Cc1cc(CCN2CCN(c3nsc4ccccc34)CC2)cc2c1NC(=O)CC2(C)C`, the Potency in [2] was 19.5 µM (active); in experiment [18], 19.5 µM (active); in experiment [3], 21.9 µM (active); in [4], 38.9 µM (active); in experiment [5], 17.4 µM (active); in experiment [7], 54.9 µM (active). Besides, the Potency in experiment [8] was 61.1 µM (active); in [9], 9.69 µM (active); in [10], 54.9 µM (active); in experiment [12] it was 11 µM (active).
`C=CC(=O)OCCn1c(=O)n(CCOC(=O)C=C)c(=O)n(CCOC(=O)C=C)c1=O`: the Potency in experiment [2] is 19.5 µM (active); in experiment [18] it was 13.8 µM (active); in experiment [3], 24.5 µM (active); in experiment [4], 34.7 µM (active); in [5], 49 µM (active); in experiment [6], 43.6 µM (active). The figures for the Potency in [9] and in experiment [12] were 12.2 µM (active) and 24.5 µM (active), respectively. In addition, the Potency result in [7], in experiment [8] and in experiment [10] was “inactive” throughout.
As to `O=C(OC[C@H]1O[C@@H](OC(=O)c2cc(O)c(O)c(OC(=O)c3cc(O)c(O)c(O)c3)c2)[C@H](OC(=O)c2cc(O)c(O)c(OC(=O)c3cc(O)c(O)c(O)c3)c2)[C@@H](OC(=O)c2cc(O)c(O)c(OC(=O)c3cc(O)c(O)c(O)c3)c2)[C@@H]1OC(=O)c1cc(O)c(O)c(OC(=O)c2cc(O)c(O)c(O)c2)c1)c1cc(O)c(O)c(OC(=O)c2cc(O)c(O)c(O)c2)c1`, the Potency in experiment [2] was 13.2 µM (active). The Potency entry in [3], in experiment [4], in [13] and in experiment [7] was “inactive” each time. In experiment [8], the activity, negative = cytotoxicity is -4.77% [at 19 µM] (inactive). Also, the viability change, negative = cytotoxic in experiment [10] was 1.96% [at 15.8 µM] (inactive). Moreover, the activity change, negative = cytotoxicity in [12] was 11.4% [at 15.8 µM] (inactive).
In the case of `CCCC(=O)OC[C@@H](OC(=O)CCC)[C@@H](OC(=O)CCC)[C@H](Cn1c2nc(=O)[nH]c(=O)c-2nc2cc(C)c(C)cc21)OC(=O)CCC`, the Potency entry in experiment [3], in experiment [4], in [5], in [7], in experiment [8] and in [10] was “inactive” in each case. The Potency entry in experiment [12] was “inactive”.
With `COc1cccc2c1C(=O)c1c(O)c3c(c(O)c1C2=O)C[C@@](O)(C(=O)CO)C[C@@H]3O[C@H]1C[C@H](N)[C@H](O[C@@H]2CCCCO2)[C@H](C)O1`, the Potency result in experiment [1], in experiment [2], in [3], in [4], in experiment [5] and in experiment [7] was “inactive” in each case. The Potency result in experiment [9] is “inactive”. Besides, the Potency in [8] was 5.31 µM (active).
